Among the data in ChEMBL document CHEMBL4296182, “CO-ADD screening of NIH NCI Diversity Set V” are Inhibition values, retold here.

For some assays here: Results with a measured potency or affinity are listed apart.

For one experiment, the system named is Escherichia coli. The experiment is described as follows: Antibacterial activity against Escherichia coli ATCC 25922 (CO-ADD:GN_001); MIC in CAMBH media using NBS plates, by Resazurin F(560/590). It counts as functional. Conditions: Concentration 20 uM, ASSAY_TEST Inhibition of Bacterial Growth, detection method Resazurin, Fluorescence (ex560/em590), MEDIA CAMHB, plate type 384well, CORNING #3640, time 18 hr. Background: The colour change of resazurin is a common sign of viable cells or microbes.
What is called Inhibition is the relative decrease from the control value, in per cent. For `CC1(C)C2CCC(CN=C(N)CSS(=O)(=O)O)C1C2` (centres undefined), the Inhibition is 1.93%.
For `C[C@@H]1C[C@H]2OC(=O)[C@@]3(C)CCC[C@@](C)([C@@H]23)[C@@]1(O)CCc1ccoc1`, the Inhibition was -14.05%.
Consider `c1cc(-n2nnc3cnccc32)ccn1`, for which the Inhibition was 12.03%.
In the case of `Cn1c(=O)c2c(nc(N3CCOCC3)n2C)n(C)c1=O`, the Inhibition was determined as 2.94%.
With `CC(=O)Oc1ccc(OC(C)=O)c2c1CC1(C)OC1(C)C2` (centres undefined), the Inhibition was determined as 3.36%.
In the case of `COc1cnc(SC)nc1Nc1ccc(C#N)cc1`, the Inhibition is on record as 14.33%.
Take `CCN(CC)C(=O)Cn1ccc(NC(C)=O)nc1=O`: the Inhibition came out at 5.52%.
As for `O=C1c2ccccc2C(=O)c2[nH]cnc21`, the Inhibition is -19.22%.
As to `S=C(Nc1ccccc1)Nc1nccs1`, the Inhibition was -3.08%.
In the case of `O=c1[nH]cc(Cl)cc1Cl`, the Inhibition came to 16.35%.
Turning to `CC(=O)Nc1ccc(S(=O)(=O)N/N=c2/sc3ccccc3n2C)cc1N`, the Inhibition was found to be 3.58%.
In the case of `Oc1ccc(N/C(S)=N/c2ccccc2)cc1`, the Inhibition is listed as -4.05%.
In the case of `CC(C)COc1nc2c(c(=O)n(C)c(=O)n2C)n1C`, the Inhibition is reported as 12.8%.
Consider `Cc1ccc(S(=O)(=O)CCOC(=O)CNC(=O)OCc2ccccc2)cc1`, for which the Inhibition is given as 0.72%.
As to `N#CC1=C(Nc2ccccc2Cl)SC(c2ccccc2O)NC1=O` (centres undefined), the Inhibition was 4.44%.
As to `CC(C)(C)CC(C)(C)n1nnnc1N`, the Inhibition is recorded as 15.8%.
In the case of `c1ccc(Sc2ncccn2)nc1`, the Inhibition is recorded as 7.64%.
Still for that read-out and setting: next, `Cc1ccc(/N=N/c2ccc(N)cc2C)c(S(N)(=O)=O)c1`: 2.58%.
Consider `CC(=C/c1ccccc1)/C=C1/NC(=S)NC1=O`, for which the Inhibition is reported as -0.7%.
`Cc1cn(C2CC(O)C(CO)O2)c(=O)n(Cc2ccccc2)c1=O` (centres undefined): the Inhibition turned out to be 7.7%.
As to `COC1OCC(O)C(NC(=O)N(C)N=O)C1O` (centres undefined), the Inhibition was -7.74%.
In the case of `Cc1cccc2cc3cccc(C)c3nc12`, the Inhibition was -1.48%.
Same read-out and setting: with `O=C(Nc1ccc(NC(=O)c2ccncc2)cc1)c1ccncc1` the figure was 8.24%.
On the same count and under the same terms, with `COc1cc(NC(=O)CCl)ccc(=O)c1` the figure was 9.48%; with `O=[N+]([O-])c1ccc(-c2ncc(-c3ccc(Br)cc3)o2)cc1`, 2.7%; with `COc1ccc(Cc2nnc(SC)n2-c2ccc(F)cc2)cc1OC`, 10.28%.
`O=C(Oc1ccccc1)c1cccc2cccc(C(=O)Oc3ccccc3)c12`: the Inhibition was -0.78%.
Consider `N#Cc1ccc(NC2c3ccccc3CC2O)cc1` (centres undefined), for which the Inhibition is on record as -15.24%.
Turning to `COc1cc2c(c3c1c(=O)c1cccc(F)c1n3C)C=CC(C)(C)O2`, the Inhibition was 5.53%.
`CC(C)(C)C(=O)/C=C/c1ccc(Oc2ccccc2)cc1`: the Inhibition is reported as -4.94%.
`Cc1cnc2cc(Cl)ccc2c1SCC(=O)O`: the Inhibition was found to be 1.72%.
Turning to `O=C(Nc1ccc(F)cc1)OCCOc1ccc([N+](=O)[O-])cc1`, the Inhibition was -7.06%.
For `NC(=O)c1ccc(Oc2ccc(C(N)=O)cc2)cc1`, the Inhibition is listed as 0.31%.
As to `CCSc1ncc(CO)c(N)n1`, the Inhibition stood at 2.64%.
For `CCN(CC)CCN1C(=O)c2cccc3cc(N)cc(c23)C1=O`, the Inhibition is 10.46%.
As for `CC(C)(C)N1CC(OC(N)=O)C1`, the Inhibition is on record as 8.01%.
In the case of `NC(=O)/C(=C\c1ccncc1)c1cccc2ccccc12`, the Inhibition came to 6.96%.

The next experiment has as its system Klebsiella pneumoniae. Conditions: Concentration 20 uM; ASSAY_TEST Inhibition of Bacterial Growth; detection method Absorption (OD600); MEDIA CAMHB; plate type 384well; NBS; CORNING #3640; time 18 hr.
`CC1(C)C2CCC(CN=C(N)CSS(=O)(=O)O)C1C2` (centres undefined): the Inhibition was found to be 19.04%.
For `C[C@@H]1C[C@H]2OC(=O)[C@@]3(C)CCC[C@@](C)([C@@H]23)[C@@]1(O)CCc1ccoc1`, the Inhibition was 4.6%.
On to `c1cc(-n2nnc3cnccc32)ccn1`, for which the Inhibition is recorded as -0.91%.
On to `Cn1c(=O)c2c(nc(N3CCOCC3)n2C)n(C)c1=O`, for which the Inhibition came to 9.52%.
`CC(=O)Oc1ccc(OC(C)=O)c2c1CC1(C)OC1(C)C2` (centres undefined): the Inhibition was 9.63%.
Same read-out and setting: with `COc1cnc(SC)nc1Nc1ccc(C#N)cc1` the figure was 23.54%; with `CCN(CC)C(=O)Cn1ccc(NC(C)=O)nc1=O`, 3.42%; with `O=C1c2ccccc2C(=O)c2[nH]cnc21`, 13.37%.
Still for that read-out and setting: next, `S=C(Nc1ccccc1)Nc1nccs1`: 13.95%.
Turning to `O=c1[nH]cc(Cl)cc1Cl`, the Inhibition is 10.84%.
Regarding `CC(=O)Nc1ccc(S(=O)(=O)N/N=c2/sc3ccccc3n2C)cc1N`, the Inhibition turned out to be 3.38%.
The same measure, in the same setting: with `Oc1ccc(N/C(S)=N/c2ccccc2)cc1` the figure was 4.37%.
Consider `CC(C)COc1nc2c(c(=O)n(C)c(=O)n2C)n1C`, for which the Inhibition stood at 5.36%.
On the same count and under the same terms, next, `Cc1ccc(S(=O)(=O)CCOC(=O)CNC(=O)OCc2ccccc2)cc1`: 12.65%; `N#CC1=C(Nc2ccccc2Cl)SC(c2ccccc2O)NC1=O` (centres undefined): 12.14%.
With `CC(C)(C)CC(C)(C)n1nnnc1N`, the Inhibition turned out to be 12.31%.
Regarding `c1ccc(Sc2ncccn2)nc1`, the Inhibition is reported as 5.74%.
For `Cc1ccc(/N=N/c2ccc(N)cc2C)c(S(N)(=O)=O)c1`, the Inhibition stood at 0.06%.
With `CC(=C/c1ccccc1)/C=C1/NC(=S)NC1=O`, the Inhibition is given as 10.87%.
Same read-out and setting: next, `Cc1cn(C2CC(O)C(CO)O2)c(=O)n(Cc2ccccc2)c1=O` (centres undefined): 11.99%.
Turning to `COC1OCC(O)C(NC(=O)N(C)N=O)C1O` (centres undefined), the Inhibition came out at 18.14%.
Take `Cc1cccc2cc3cccc(C)c3nc12`: the Inhibition amounted to 1.32%.
Still for that read-out and setting: with `O=C(Nc1ccc(NC(=O)c2ccncc2)cc1)c1ccncc1` the figure was 15.75%.
Turning to `COc1cc(NC(=O)CCl)ccc(=O)c1`, the Inhibition worked out at 4.54%.
The same measure, in the same setting: next, `O=[N+]([O-])c1ccc(-c2ncc(-c3ccc(Br)cc3)o2)cc1`: 5.71%; `COc1ccc(Cc2nnc(SC)n2-c2ccc(F)cc2)cc1OC`: 14.43%; `O=C(Oc1ccccc1)c1cccc2cccc(C(=O)Oc3ccccc3)c12`: 14.06%.
On to `N#Cc1ccc(NC2c3ccccc3CC2O)cc1` (centres undefined), for which the Inhibition is listed as 3.05%.
For `COc1cc2c(c3c1c(=O)c1cccc(F)c1n3C)C=CC(C)(C)O2`, the Inhibition amounted to 10.26%.
For the compound `CC(C)(C)C(=O)/C=C/c1ccc(Oc2ccccc2)cc1`, the Inhibition stood at 20.89%.
Regarding `Cc1cnc2cc(Cl)ccc2c1SCC(=O)O`, the Inhibition came out at 11.14%.
For the compound `O=C(Nc1ccc(F)cc1)OCCOc1ccc([N+](=O)[O-])cc1`, the Inhibition stood at 8.41%.
Regarding `NC(=O)c1ccc(Oc2ccc(C(N)=O)cc2)cc1`, the Inhibition came to 15.83%.
Take `CCSc1ncc(CO)c(N)n1`: the Inhibition worked out at 10.1%.
As to `CCN(CC)CCN1C(=O)c2cccc3cc(N)cc(c23)C1=O`, the Inhibition is 12.53%.
Same read-out and setting: with `CC(C)(C)N1CC(OC(N)=O)C1` the figure was 8.74%; with `NC(=O)/C(=C\c1ccncc1)c1cccc2ccccc12`, 13.72%.
